Among all 55,000 compounds or so, about 340 (0.62%) were called active. Not shown: some 3% with an inconclusive outcome. This is one part of a sample in which actives are shown more often than they occur. Calls follow the shape of the dose curve; as a rule, active = well fitted cell-killing curve with a large enough effect; inconclusive = small, poorly fitted or top-dose-only effect; inactive = no such curve, though single readings can be large or run the other way.
Assay: qHTS Screen for Compounds that Selectively Target Cancer Cells with p53 Mutations: Cytotoxicity of p53 Null Cells at the Permissive Temperature; also: nearly all actives have a fitted effect of over 55% in size;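 as to activity change, negative = cytotoxicity: 0% = DMSO only and -100% = full killing by 100 µM tamoxifen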
Details: H1299-neo p53 null cells, ATP luminescence, 24 h, 32C; series mostly up to 46.1 µM; activity change, negative = cytotoxicity: at the top concentration
Excerpt: NIH Chemical Genomics Center [NCGC] NIH Molecular Libraries Screening Centers Network [MLSCN] MLSCN Grant: 1 X01 MH079844-01 Assay Submitter (PI): Dr. SUN, YI, University of Michigan NCGC Assay Overview: Synthetic Lethal Screen for Compounds to Kill Cancer Cells with p53 Mutation. Tumor suppressor gene p53 serves as a major cellular barrier against tumorigenesis. […] The goal of this screening is to identify small molecule probes that selectively kill cancer cells with mutations in p53. This screening was carried out using two lines of H1299 lung cancer cells. The H1299-p53 A138V line express a temperature sensitive p53 mutant (p53ts) in which the mutant p53 protein (A138V) is in the mutant confirmation when grown at 39C (the nonpermissive temperature) and in the wild type conformation when grown at 32C (the permissive temperature). A H1299-neo line (p53 null) grown at both 39C and 32C were used as counter-screens to filter out false positive associated with temperature shifting. The small molecular compounds that selectively target mutant p53-containing cancer cells were selected as candidate probes for further study. A cytotoxicity assay based on the measurement of ATP contents in cells was used in this screen. Concentration-responses of all the compounds in the library collection were determined in qHTS using the cell lines and temperature conditions as above.
NCGC Assay Protocol Summary: Both the H1299-p53A138V and H1299-neo cell lines were provided by Dr.Yi Sun, a PI at the University Michigan. The cells were maintained and cultured at 37C. The resuspended frozen cells were used to plate the cells in the 1536-well assay plates at a density of 600 cells per well in 5 ul medium. The assay plates with the cells were incubated at 37C for 16 to 30 hours before the experiments. The library compounds in DMSO solution were added to the cells in assay plates and incubated 24 hours at 39C (for mutant p53 conformation) or 32C (for normal p53 conformation as control). An ATP_lite assay kit (PerkinElmer) was used to determine the cell viability. Tomaxifen (100uM) was used as the positive control for cell killing. Data were normalized to the controls for basal activity (DMSO only) and 100% killing (100uM tamoxifen). AC50 values were determined from concentration-response data modeled with the standard Hill equation. P53 assay protocol: 1. Reagent; 5 uL H1299-p53A138V or H1299-neo cell cells/well 2. Time; overnight; 37C incubation 3. Compounds; 23 nL; 5.9 nM to 46 uM 4. Controls; 23 nL; Tamoxifen 100 uM 5. Time; 24 hr; 32C incubation 6. Reagent; 3 uL; ATP_Lite reagent 7. Time; 20 min; Room Temperature 8. Detection; Luminescence; Viewlux plate reader Keywords: p53, synthetic lethal, cancer, cell viability, cytotoxicity, H1299 cell line, luminescence, MLSMR, MLSCN, NIH Roadmap, qHTS, NCGC
Potency is read from the fitted curve at half-maximal effect.

Row | SMILES | activity change, negative = cytotoxicity | Potency
1 | CCC(C(=O)Nc1cccc(-c2nc3cccnc3s2)c1C)c1ccccc1 (centres undefined) | 5.41% (inactive) | 
2 | COc1ccc(S(=O)(=O)c2c(Nc3cccc(Cl)c3)sc(C(=O)c3ccccc3)c2N)cc1 | 5.07% (inactive) | 
3 | CC(C)(C)c1ccc(C(=O)NCC(=O)OCN2C(=O)c3ccccc3C2=O)cc1 | -4.46% (inactive) | 
4 | CC1CCN(C(=O)Cn2c(=O)n(-c3ccc(Cl)cc3)c(=O)c3c4c(sc32)CCC4)CC1 | 0.896% (inactive) | 
5 | CCCOc1ccc(C2c3c(-c4ccccc4O)n[nH]c3C(=O)N2Cc2cccnc2)cc1 (centres undefined) | 38.5% (inactive) | 
6 | CC(C)c1ccc(NC(=O)c2ccc3c(O)c(S(=O)(=O)c4ccccc4)c(=O)[nH]c3c2)cc1 |  | 12.6 µM (active)
7 | CCC(C)NC(=O)c1ccccc1NC(=O)c1ccccc1N(C)S(C)(=O)=O (centres undefined) | 7.32% (inactive) | 
8 | COc1ccc(-c2cc3ccc(OCc4nn[nH]n4)cc3oc2=O)cc1 |  | 12.6 µM (active)
9 | Cc1ccc(CNC(=O)CCC(=O)N2CC(C)Sc3ccccc32)cc1 (centres undefined) | 0.966% (inactive) | 
10 | Cc1nn2c(=O)cc(COC(=O)c3ccccc3NC(=O)COc3ccccc3C)nc2s1 | -5.39% (inactive) | 
11 | Cc1ccc(C)c(N2CCN(C(=O)C3CCC(CNS(=O)(=O)c4cccs4)CC3)CC2)c1 (centres undefined) | 41.1% (inactive) | 
12 | Cc1ccccc1Nc1nn2c(=O)c3ccc(C(=O)NCCc4ccc(Cl)cc4)cc3nc2s1 | -15.5% (inactive) | 
13 | CCCCc1nn2c(=O)cc(COC(=O)c3cccc(NC(=O)COc4ccccc4)c3)nc2s1 | -9.02% (inactive) | 
14 | CCCCC1N2CC3([N+](=O)[O-])CN1CC([N+](=O)[O-])(C2)C3(C)C (centres undefined) | -16.9% (inactive) | 
15 | Cc1cc(C)cc(NC(=O)Cc2csc(C)n2)c1 | -5.68% (inactive) | 
16 | CCC(CC)c1nn2cc(-c3ccccc3)nc2s1 |  | 6.31 µM (active)
17 | COc1cccc(C(=O)NCC(=O)OCc2cc(=O)n3ccsc3n2)c1 | -11.1% (inactive) | 
18 | CCc1nc2cccnc2n1-c1ccc(CC(=O)Nc2c(C)cccc2C)cc1 | 6.52% (inactive) | 
19 | Cc1ccccc1-n1c(C)cc(/C=C2\NC(=O)NC2=O)c1C |  | 11.2 µM (active)
20 | CCOC(=O)CSc1nc2ccc(C)cc2[nH]1 | -2.59% (inactive) | 
21 | N#CC1(NC(=O)COc2ccc3oc4ccccc4c3c2)CCCCC1 | -4.07% (inactive) | 
22 | O=C(Nc1ccc(Br)cc1)c1cc2nc(-c3ccccc3)cc(-c3ccccc3)n2n1 | 1.89% (inactive) | 
23 | Cc1ccc(C)n1-c1nnc(N2CCC(C(=O)NCc3ccccc3Cl)CC2)s1 | 9.93% (inactive) | 
24 | O=C(Cc1c[nH]c2ccccc12)N/N=C/c1cccc(F)c1 | -18.8% (inactive) | 
25 | CCOC(=O)c1cc2c(=O)n3ccccc3nc2n(CCCOC)c1=NC(=O)C(C)Oc1ccccc1 (centres undefined) | 5.37% (inactive) | 

Row | SMILES | activity change, negative = cytotoxicity | Potency
26 | COC(=O)c1cnn(-c2ccc(C(=O)Nc3ccc(OC(F)(F)F)cc3)cc2)c1N | -7.31% (inactive) | 
27 | COc1ccc(C(=O)NCC(c2ccc(N(C)C)cc2)N2CCc3ccccc32)c(OC)c1 (centres undefined) | 0.255% (inactive) | 
28 | CN(C)c1ccc(NC(=O)CSc2nc(-c3ccco3)cc(C(F)(F)F)n2)cc1 | 10.9% (inactive) | 
29 | Clc1ccc(-n2nnnc2-c2cnc(-c3ccccn3)nc2-c2cccs2)cc1 | 18% (inactive) | 
30 | Cc1ccc(-n2nnnc2CNC(=O)c2ccccc2C)cc1C | 9.36% (inactive) | 
31 | CCCS(=O)(=O)Nc1cccc(-c2cn3ccsc3n2)c1 | -16.5% (inactive) | 
32 | CCC(=O)NCc1cc(-c2nn(C)c(=O)c3ccccc23)ccc1OC | -3.54% (inactive) | 
33 | O=c1c2cccnc2n(Cc2cccc(F)c2)c(=O)n1Cc1ccccc1Cl | -7.53% (inactive) | 
34 | Cc1ccccc1NC(=O)CN1C(=O)C(C)(C)c2ccccc21 | -2.97% (inactive) | 
35 | CC1CCc2noc(NC(=O)c3ccc([N+](=O)[O-])cc3)c2C1 (centres undefined) | -0.123% (inactive) | 
36 | O=C(NCCc1ccccn1)c1cc(-c2ccc(Cl)cc2)nc2ccccc12 | -28.2% (inactive) | 
37 | CCOC(=O)c1c(C)[nH]c(CCC(=O)NCCCN2CCN(c3cc(C)ccc3C)CC2)c1C | 9.67% (inactive) | 
38 | CCOc1ccccc1C(=O)Nc1ccc(S(=O)(=O)N2CCCCC2c2cccnc2)cc1 (centres undefined) | 3.25% (inactive) | 
39 | CC(C)(C)c1ccc(C(=O)NCC(c2ccco2)S(=O)(=O)c2ccc(F)cc2)cc1 (centres undefined) | 20% (inactive) | 
40 | CCOc1ccc(C(O)Cc2nc3ccccc3n2C)cc1 (centres undefined) | -7.33% (inactive) | 
41 | Cc1cc(=O)n(CC(=O)Nc2cccc([N+](=O)[O-])c2)c(-n2nc(C)cc2C)n1 | -0.133% (inactive) | 
42 | Cc1ccc(NC(=O)c2cn3c4c(ccc(Cl)c4c2=O)OC(C)C3)cc1C (centres undefined) | -6.91% (inactive) | 
43 | CCCc1nn2c(=O)cc(COC(=O)c3ccc(NC(=O)C(C)Oc4ccccc4)cc3)nc2s1 (centres undefined) | -6.2% (inactive) | 
44 | CCOC(=O)c1c(/N=C/c2cc(C)ccc2O)sc2c1CCC2 | 6.17% (inactive) | 
45 | CCCOc1ccc(-c2cccc(NS(=O)(=O)c3ccccc3)c2)nn1 | 22.4% (inactive) | 
46 | COc1cccc(CNC(=O)C(NS(=O)(=O)c2ccc3nc(C)sc3c2)C(C)C)c1 (centres undefined) | -7.22% (inactive) | 
47 | CCn1c(O)c(N=NC(=O)c2cccc(S(=O)(=O)N3CCCCC3)c2)c2ccccc21 | -1.69% (inactive) | 
48 | CCOc1ccc(NC(=O)CCc2c(C)nn(-c3ccc(N4CCCC4)nn3)c2C)cc1 | -3.11% (inactive) | 
49 | COc1cccc(CNCc2c(C(=O)O)n(Cc3ccc(C)cc3)c3cc(C)ccc23)c1OC | -5.03% (inactive) | 

From PubChem BioAssay AID903 (National Center for Advancing Translational Sciences (NCATS), 2007)
